Measured values from the supplement of paper PMC6555819.

Assays:
Assay in all cases: PBM binding z-score (relative to random genomic background probes); higher = stronger binding; sequences stand for … in GC…GCGATTGACAGCGTAGAATGAAGG
[1] = system: FXR:RXRa (NR concentration 270 nM, RXRa partner concentration 90 nM)
In short: (§1)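 Binding buffer was PBS pH 7.4 with 2% milk, 0.02% Triton X-100, 1 mM DTT, 0.2 mg/mL BSA and 0.4 mg/ml salmon testes DNA. In it, ligand-free nuclear receptor dimers were incubated 1 h on custom Agilent 4×180K protein-binding microarrays carrying double-stranded probes. Antibodies against each partner (one per run) detected binding, and z-scores were calculated against random background probes after regression normalization of scanned fluorescence.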

[2] = system: LXRa:RXRa (NR concentration 270 nM, RXRa partner concentration 90 nM)
In short: as §1

[3] = system: LXRa homodimer (NR concentration 270 nM)
In short: as §1

[4] = system: LXRb:RXRa (NR concentration 270 nM, RXRa partner concentration 90 nM)
In short: as §1

[5] = system: LXRb homodimer (NR concentration 270 nM)
In short: as §1

[6] = system: PPARa:RXRa (NR concentration 270 nM, RXRa partner concentration 90 nM)
In short: as §1

[7] = system: PPARg:RXRa (NR concentration 180 nM, RXRa partner concentration 90 nM)
In short: as §1

[8] = system: PPARg:RXRa 270nM:90nM, anti-RXR (NR concentration 270 nM, RXRa partner concentration 90 nM)
In short: as §1

[9] = system: PPARg:RXRa 30nM:10nM, anti-RXR (NR concentration 30 nM, RXRa partner concentration 10 nM)
In short: as §1

[10] = system: PPARg:RXRa 90nM:30nM, anti-RXR (NR concentration 90 nM, RXRa partner concentration 30 nM)
In short: as §1

[11] = system: PPARg:RXRa DBDmut IVT, anti-RXR (DBD mutation: RXRa K156A/R161A, NR concentration 270 nM, RXRa partner concentration 90 nM)
In short: as §1

[12] = system: PPARg:RXRa IVT, anti-PPARg (NR concentration 270 nM, RXRa partner concentration 90 nM)
In short: as §1

[13] = system: PPARg DBDmut:RXRa IVT, anti-PPARg (DBD mutation: PPARg1 K132A/R137A, NR concentration 270 nM, RXRa partner concentration 90 nM)
In short: as §1

[14] = system: PPARg DBDmut IVT, anti-PPARg (DBD mutation: PPARg1 K132A/R137A, NR concentration 270 nM)
In short: as §1

[15] = system: PPARg homodimer (NR concentration 180 nM)
In short: as §1

[16] = system: PXR:RXRa (NR concentration 270 nM, RXRa partner concentration 90 nM)
In short: as §1

[17] = system: PXR homodimer (NR concentration 270 nM)
In short: as §1

[18] = system: RARa:RXR (NR concentration 270 nM, RXRa partner concentration 90 nM)
In short: as §1

[19] = system: RARa homodimer (NR concentration 270 nM)
In short: as §1

[20] = system: RARb:RXRa (NR concentration 270 nM, RXRa partner concentration 90 nM)
In short: as §1

Sequence | PBM binding z-score [1] | PBM binding z-score [2] | PBM binding z-score [3] | PBM binding z-score [4] | PBM binding z-score [5] | PBM binding z-score [6] | PBM binding z-score [7] | PBM binding z-score [8] | PBM binding z-score [9] | PBM binding z-score [10] | PBM binding z-score [11] | PBM binding z-score [12] | PBM binding z-score [13] | PBM binding z-score [14] | PBM binding z-score [15] | PBM binding z-score [16] | PBM binding z-score [17] | PBM binding z-score [18] | PBM binding z-score [19] | PBM binding z-score [20]
GCGACTGGGGCATCAGCAGGTTACCATTACTTAA | -0.552 | -0.326 | -0.0382 | 0.719 | -1.11 | 0.893 | 0.716 | 0.73 | -0.277 | 0.0982 | 3.98 | 3.38 | -0.628 | -0.712 | 0.00295 | -0.132 | -0.395 | 0.221 | -0.0866 | 0.832
CTCGAAAAGTCGTGCTCAGGTGAGTATACCAAAC | 0.362 | 0.378 | -0.0855 | 0.084 | -0.108 | 0.252 | -0.24 | -0.203 | -0.421 | -0.205 | -0.109 | 0.391 | 0.0169 | 0.325 | 1.15 | 0.0376 | 0.0183 | 0.523 | -0.119 | 0.264
AATACAGGGTCATCGTAGGCCAGTGTACGCACAG | 6.9 | 6.17 | 2.35 | 4.64 | 1.16 | 5.62 | 6.48 | 5.88 | 3.01 | 4.66 | 2.67 | 4.1 | 1.31 | 0.904 | 2.51 | 4.95 | 0.408 | 5.01 | 1 | 4.35
TCTTGTAGATCAACAGGAGGTAAAGAAAGATCGA | -0.194 | -0.0725 | -0.569 | -0.104 | -0.41 | 0.461 | 0.106 | 1.19 | 2.4 | 1.96 | 1.4 | 0.479 | 0.613 | 0.824 | -0.233 | 0.0383 | -0.784 | -0.044 | -0.132 | -0.124
ATCGAAAGGTCGAAGTTGAGTATACCCACCCGAA | 4.36 | 3.82 | 0.667 | 3.19 | 1.03 | 4.79 | 3.29 | 3.96 | 1.49 | 3.12 | 0.0828 | 1.59 | 1.1 | 1 | 1.31 | 3.05 | 0.0112 | 3.76 | 0.0634 | 3.84
CTCGAAAGGTCGTTCTCAGGTGAGTATACCAAAC | 5.6 | 4.19 | 1.08 | 3.68 | 1.37 | 4.56 | 1.99 | 3.08 | 0.949 | 2.29 | 0.679 | 1.61 | 0.926 | 0.753 | 2.11 | 3.62 | 0.471 | 4.19 | -0.0759 | 3.71
GCTATTAGTTGAAAGGGCAATCGAATGATTCTCG | 0.568 | 0.562 | 0.189 | 0.633 | -0.254 | 2.34 | 2.44 | 4.24 | 2.01 | 4.26 | 0.456 | 1 | -0.234 | 0.628 | 1.15 | 0.658 | 0.0729 | 1.25 | 0.589 | 1.74
